In the library only some 1.8% were active in any assay of this set; here they are far more common.
GLP1R inv ag = acts as inverse agonist at human GLP-1 receptor | 410,000 compounds, 1.6% hits | P43220 | Potency, µM (series often up to 38.3 µM), for the others: at the top dose activity change, negative = inhibition, hits mostly inhibitors | AID 624417 | HEK293 GLP-1R CRE-luciferase, luminescence, 24 h; GLP-1R form is constitutively active; also: potency is read from the fitted curve at half-maximal effect; % is scaled to controls: 0 for no effect and ±100 for the full control effect; nearly all actives have a fitted effect of over 55% in size
Target sequence (P43220 whole entry, looked up): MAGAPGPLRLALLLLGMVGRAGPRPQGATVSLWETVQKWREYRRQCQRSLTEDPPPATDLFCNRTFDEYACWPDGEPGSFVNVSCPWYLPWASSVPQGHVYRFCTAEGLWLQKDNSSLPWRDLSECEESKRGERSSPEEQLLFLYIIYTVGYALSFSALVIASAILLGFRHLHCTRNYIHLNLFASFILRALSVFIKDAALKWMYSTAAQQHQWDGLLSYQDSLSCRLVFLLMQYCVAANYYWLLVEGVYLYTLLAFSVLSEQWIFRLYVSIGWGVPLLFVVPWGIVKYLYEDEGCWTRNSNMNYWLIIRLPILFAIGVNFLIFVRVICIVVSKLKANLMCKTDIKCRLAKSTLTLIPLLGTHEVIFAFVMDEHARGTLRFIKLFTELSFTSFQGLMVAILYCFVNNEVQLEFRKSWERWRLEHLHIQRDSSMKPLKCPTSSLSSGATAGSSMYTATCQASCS
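Constitutively active GLP-1R drives a cAMP-responsive luciferase in stably transfected HEK293 cells; test compounds are added after overnight (12 h) attachment and left 24 hr, and signal loss in luminescence marks inhibition.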
TRPML1 agonist = human mucolipin-1 channel agonism. Q9GZU1. TRPML1-expressing cells, Ca2+ dye fluorescence, FDSS. activation, % (no concentration beside the values). 410,000 compounds, 0.12% hits; in the data active = activation above about 50%; inconclusive = mostly about 30% to 49%; also: 0% is about no effect
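TRPML1-DL cells, Tet-induced overnight (~16 h, 37 degrees C), loaded 45-90 min at room temperature with Ca8 no-wash calcium dye plus quencher. FDSS fluorescence: 10 s baseline, compound pin-transfer, 110 s agonist read, then EC80 54-4 (4uM final) and 110 s antagonist read.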
HEK293 tox = cytotoxicity counter-screen for GLP-1 receptor inverse agonists | Potency, µM (doses to about 38.3 µM), for inactives: at the top dose activity change, negative = inhibition, most hits filed as inhibitors | HEK293 cAMP-luciferase reporter cells, luminescence, 24 h | AID 624418 | 410,000 compounds, 0.13% hits;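 also: loss of luciferase light is scored as toxicity; potency is read from the fitted curve at half-maximal effect; % is scaled to controls: 0 for no effect and ±100 for the full control effect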
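Luminescence readout: signal drop marks cytotoxicity. Plated cells grew 12 h at 37 °C, 5% CO2, received 23 nL compound for 24 h, then got luciferase reagent, read after 12 min at RT.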
TRPML1 inh = inhibitors of human TRPML1 channel | Q9GZU1 | TRPML1-inducible cells, Ca2+ dye fluorescence, FDSS; hits give low values; inhibition of EC80 agonist-evoked calcium signal | activity change, negative = inhibition, % (test concentration not listed) | 390,000 compounds, 0.02% hits; in the data active = activity change below about -50%; inconclusive = between about -30% and that limit;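 also: stimulus is agonist 54-4 at its EC80 concentration; % is scaled to controls: 0 for no effect and ±100 for the full control effect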
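TRPML1-DL cells, Tet-induced overnight (~16 h, 37 °C) at 1,500 cells/well, were loaded with Ca8 no-wash dye plus quencher for 45-90 min at room temperature. Compounds were pinned during FDSS kinetic reading; agonist 54-4 at EC80 (4 uM final) then added.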
GLP-1R agonist = agonists of human GLP-1 receptor; P43220; HEK293 GLP-1R CRE-luciferase, luminescence, 4-6 h; cells express a hypersensitive GLP-1R form; Potency, µM (top dose mostly 45.6 µM), without a hit: at the highest dose activation, usual class: activators; 380,000 compounds, 0.007% hits; also: potency is read from the fitted curve at half-maximal effect; % of control where 0% means no effect
An asterisk follows results filed as active. Unless noted, calls follow the shape of the dose curve; as a rule, active = well fitted curve in the direction sought with a large enough effect; inconclusive = small, poorly fitted or top-dose-only effect, or another doubt; inactive = no such curve, though single readings can be large; an effect the other way counts as inactive or inconclusive.

Screening COc1ccc(NC(=O)CN(Cc2ccccc2)S(=O)(=O)c2ccc(C)cc2)cc1Cl returned GLP1R inv ag 10µM*, TRPML1 agonist 1, HEK293 tox -5% and TRPML1 inh 21.
`OC1CCN(c2cc(-c3ccccc3)nc3cc(-c4ccc(F)cc4)nn23)CC1` gave GLP1R inv ag inconclusive, TRPML1 agonist 0, HEK293 tox -1%, TRPML1 inh -8 and GLP-1R agonist 20%.
Screening CC(=O)Nc1ccc(/C=C/c2nc3ccccc3s2)cc1 returned TRPML1 agonist 4.
For O=C(Nc1ccccc1)/C(=C/c1cccnc1)NC(=O)c1ccccc1 the results were GLP1R inv ag 29%, TRPML1 agonist 0, HEK293 tox 0%, TRPML1 inh 13 and GLP-1R agonist 2%.
For CC(=O)c1ccccc1S(=O)(=O)N1CCN(c2nc(-c3cccs3)nc3ccccc23)CC1 the results were TRPML1 agonist 0.
Cc1ccccc1CNC(=O)c1ccc2nc(SCc3ccc(F)cc3)n(C)c2c1 was read as GLP1R inv ag inconclusive, TRPML1 agonist 1, HEK293 tox -9% and TRPML1 inh 15.
Screening Cc1cc(C)cc(-n2cnc3cc(C(=O)NCCc4ccccc4)ccc32)c1 returned GLP1R inv ag -63%, TRPML1 agonist 3, HEK293 tox -33% and TRPML1 inh 17.
`CC(Nc1nc(-c2ccc(F)cc2)cs1)c1nc2cc(C(F)(F)F)ccc2n1CCCO` (configuration not stated) gave GLP1R inv ag 7.9µM*, TRPML1 agonist -1, HEK293 tox -9%, TRPML1 inh 8 and GLP-1R agonist -1%.
For Cc1c(C(=O)Nc2ccc(F)cc2)oc2ccc(S(=O)(=O)N3CCCCCC3)cc12 the results were GLP1R inv ag inconclusive, TRPML1 agonist 1, HEK293 tox 1% and TRPML1 inh 17.
For C1CCCCCC(NCCN2CCNCC2)CCCCC1 the results were GLP1R inv ag 6.3µM*, TRPML1 agonist 0, HEK293 tox 11µM*, TRPML1 inh -1 and GLP-1R agonist -3%.
`CCOC(=O)c1cc(-c2ccc(OC)cc2)n(CCC(=O)Nc2ccccc2OC)c1C` gave GLP1R inv ag inconclusive, TRPML1 agonist 2, HEK293 tox 2% and TRPML1 inh 11.
For CN(C)c1cccc(N(C)C)c1CNC(=O)NC(=O)c1c(F)cccc1F the results were GLP1R inv ag 10µM*, TRPML1 agonist 1, HEK293 tox 2%, TRPML1 inh -10 and GLP-1R agonist -4%.
For O=C(Nc1ccc2c(c1)CCCN2C(=O)c1cccs1)c1cccc(C(F)(F)F)c1 the results were GLP1R inv ag inconclusive, TRPML1 agonist 1, HEK293 tox inconclusive and TRPML1 inh 4.
`Fc1ccc(N2N=C(c3cccs3)CC2c2ccccc2)cc1` (configuration not stated) gave GLP1R inv ag 11µM*, TRPML1 agonist 2, HEK293 tox 254%, TRPML1 inh -6 and GLP-1R agonist 16%.
`Cc1cccc(C(=O)n2c(=S)nc3cc(C)ccn32)c1` gave GLP1R inv ag inconclusive, TRPML1 agonist 0, HEK293 tox inconclusive, TRPML1 inh -5 and GLP-1R agonist 4%.
Screening Oc1ccc(COCc2ccccc2)c2cccnc12 returned GLP1R inv ag 10µM*, TRPML1 agonist 0, HEK293 tox 7%, TRPML1 inh -10 and GLP-1R agonist 0%.
`COc1ccc([C@H]2N[C@]3(CCCN(Cc4ccc(C(F)(F)F)cc4)C3=O)[C@H]3C(=O)N(Cc4ccccc4)C(=O)[C@@H]23)cc1` gave GLP1R inv ag inconclusive, TRPML1 agonist 0, HEK293 tox -20%, TRPML1 inh 0 and GLP-1R agonist -2%.
For C=CC[C@H](CC(=O)N(CCO)Cc1ccccc1)C(=O)NC[C@@H](OC(=O)[C@@H](CC=C)Cc1ccc(F)cc1)c1ccccc1 the results were GLP1R inv ag 3.2µM*, TRPML1 agonist 3, HEK293 tox -25%, TRPML1 inh -23 and GLP-1R agonist -5%.
Screening COc1cc(OC)c(OC)cc1/C=C/c1nccc2ccccc12 returned TRPML1 agonist 0.
Screening O=C(NC1CC2CCCC(C1)N2C(=O)Nc1ccc(Cl)c(C(F)(F)F)c1)C1CC1 (configuration not stated) returned GLP1R inv ag 10µM*, TRPML1 agonist 0, HEK293 tox -16%, TRPML1 inh 22 and GLP-1R agonist -7%.
For Cc1ccc(OCC(=O)N(Cc2ccc(N(C)C)cc2)CC2CCCO2)cc1C (configuration not stated) the results were GLP1R inv ag inconclusive, TRPML1 agonist 1, HEK293 tox -3% and TRPML1 inh 8.
`COc1ccc(-c2[nH]c3ccccc3c2SCCN)cc1` gave GLP1R inv ag 2µM*, TRPML1 agonist 3, HEK293 tox inconclusive, TRPML1 inh 10 and GLP-1R agonist -1%.
For O=c1c(O)c(-c2cccs2)oc2ccccc12 the results were GLP1R inv ag inconclusive, TRPML1 agonist 55*, HEK293 tox inactive, TRPML1 inh -3 and GLP-1R agonist -8%.
Screening COc1ccc(N2CCN(c3ncnc4scc(-c5ccc(F)cc5)c34)CC2)cc1 returned GLP1R inv ag inconclusive, TRPML1 agonist 3, HEK293 tox -11%, TRPML1 inh 80 and GLP-1R agonist 1%.
`C/C(=N\NC(=O)COc1cccc(C)c1)c1ccc2ccccc2c1O` gave GLP1R inv ag 1.1µM*, TRPML1 agonist 1, HEK293 tox 1%, TRPML1 inh -18 and GLP-1R agonist 0%.
`O=c1c(O)c(-c2cccs2)oc2ccc(Cl)cc12` gave GLP1R inv ag inconclusive, TRPML1 agonist 59*, HEK293 tox inactive, TRPML1 inh -8 and GLP-1R agonist -4%.
`COc1ccc(-n2cc(CNC(C)c3ccncn3)c(-c3cccc(F)c3)n2)cc1` (configuration not stated) gave GLP1R inv ag inconclusive, TRPML1 agonist 0, HEK293 tox 3%, TRPML1 inh 9 and GLP-1R agonist 8%.
`N#Cc1nc(Cc2ccccc2)oc1N1CCCC1` gave GLP1R inv ag 6%, TRPML1 agonist 1, HEK293 tox -1%, TRPML1 inh 5 and GLP-1R agonist 37%.

Screens (PubChem BioAssay)
